# Reference: PubChem BioAssay
# Columns and labels:
# [1] = test system: Human papillomavirus type 1a protein E7 (residues 44-93); assay: HPV1a E7 fragment binders on microarrays, primary screen, biochemical, small-molecule microarray, residues 44-93, 635 nm fluorescence (AID 1108); details: small-molecule microarray binding, fluorescence 635 nm; higher = more signal;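 also: E7 fragment applied at 1 µg/mL in TBST for 1 h at 4 C; score combines spot fluorescence with its signal to noise ratio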
# [2] = modulators of HCV replicon luciferase signal, primary screen, HCV replication inhibitor project, Huh7 cells, luciferase reporter (AID 1109); details: 48 h, higher = more signal;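 also: huh7 hepatoma cells harbouring a luciferase neomycin HCV replicon reporter; luciferase luminescence as measure of HCV replicon replication; test concentration not given here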
# [3] = target: Left-right determination factor 2 (Homo sapiens) (UniProt O00292); assay: LEFTY2 binders on small-molecule microarrays, primary screen, biochemical, small-molecule microarray, 635 nm fluorescence scan (AID 1110); details: LEFTY2 binding, higher = more signal
# Chain of Left-right determination factor 2 (Homo sapiens) (O00292 whole entry, looked up): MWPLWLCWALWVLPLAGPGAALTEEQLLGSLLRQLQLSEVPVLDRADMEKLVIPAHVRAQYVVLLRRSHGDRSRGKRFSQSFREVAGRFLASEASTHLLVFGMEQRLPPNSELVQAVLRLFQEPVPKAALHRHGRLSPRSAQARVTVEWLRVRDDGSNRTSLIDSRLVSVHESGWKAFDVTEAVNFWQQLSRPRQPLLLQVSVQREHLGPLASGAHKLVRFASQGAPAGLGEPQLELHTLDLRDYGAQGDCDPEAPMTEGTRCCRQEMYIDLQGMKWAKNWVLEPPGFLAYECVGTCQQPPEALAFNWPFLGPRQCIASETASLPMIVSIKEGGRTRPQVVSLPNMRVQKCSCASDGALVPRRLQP
# [4] = target: Calmodulin-1 (Homo sapiens) (UniProt P0DP23); assay: CALM1 binders on microarrays, EGTA buffer, profiling panel, biochemical, small-molecule microarray, Cy5-labelled CALM1 (AID 1111); details: Cy5-CALM1 binding fluorescence, higher = more signal;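 also: labelled calmodulin applied in Tris saline Tween buffer holding calcium plus EGTA and DTT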
# [5] = target: Calmodulin-1 (Homo sapiens) (UniProt P0DP23); assay: calcium-bound CALM1 binders on microarrays, profiling panel, artefact control for SMM control-protein annotation, biochemical, small-molecule microarray, Cy5-labelled CALM1, plus calcium (AID 1112); details: Cy5-CALM1 binding fluorescence, higher = more signal;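 also: score merges spot fluorescence with signal to noise from triplicate slides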
# [6] = small-molecule microarray binders of probe aWnt5a, primary screen, biochemical, biotinylated probe, 635/667 nm fluorescence (AID 1113); details: higher = more signal;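 also: score merges 667 nm fluorescence intensity with signal-to-noise per printed feature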
# [7] = small-molecule microarray binders of probe aShh, primary screen, biochemical, biotinylated probe, 635/667 nm fluorescence (AID 1114); details: higher = more signal;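 also: probe is biotin-labelled aShh protein from a stem cell growth factor screen; measures binding of labelled protein to compounds printed on the slide; score merges feature fluorescence at 667 nm with signal-to-noise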
# [8] = small-molecule microarray binders of probe aNog, primary screen, biochemical, biotinylated probe, 635/667 nm fluorescence (AID 1115); details: higher = more signal;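 also: probe is biotinylated aNog protein used at 0.15 µg/mL for 1 h at 4 C; z-score combines 667 nm fluorescence of each spot with its signal to noise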
# [9] = target: Torsin-1A-interacting protein 1 (Homo sapiens) (UniProt Q5JTV8); assay: LAP1 binders from COS7 cell lysate, primary screen, small-molecule microarray, 635/667 nm fluorescence (AID 1116); details: COS7-hLAP1 lysate binding, 635 nm fluorescence, higher = more signal
# Chain of Torsin-1A-interacting protein 1 (Homo sapiens) (Q5JTV8 whole entry, looked up): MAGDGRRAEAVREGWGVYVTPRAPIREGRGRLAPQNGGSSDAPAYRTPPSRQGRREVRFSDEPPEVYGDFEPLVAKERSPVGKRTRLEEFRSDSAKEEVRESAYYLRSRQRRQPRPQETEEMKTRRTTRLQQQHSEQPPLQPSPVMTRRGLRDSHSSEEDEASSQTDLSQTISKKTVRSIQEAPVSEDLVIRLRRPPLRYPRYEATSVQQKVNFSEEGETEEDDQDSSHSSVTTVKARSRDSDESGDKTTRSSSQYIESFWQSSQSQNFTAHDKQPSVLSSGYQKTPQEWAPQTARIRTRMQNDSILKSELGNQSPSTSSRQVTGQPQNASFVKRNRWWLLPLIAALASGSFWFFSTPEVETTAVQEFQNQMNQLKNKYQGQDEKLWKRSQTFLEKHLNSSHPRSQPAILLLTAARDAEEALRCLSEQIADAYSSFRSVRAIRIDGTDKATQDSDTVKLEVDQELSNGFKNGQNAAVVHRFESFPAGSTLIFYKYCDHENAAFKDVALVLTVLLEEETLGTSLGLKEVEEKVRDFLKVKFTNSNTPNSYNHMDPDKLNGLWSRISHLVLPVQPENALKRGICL
# [10] = target: Alpha-bungarotoxin (Bungarus multicinctus) (UniProt P60615); assay: alpha-bungarotoxin binders on microarray, profiling panel, artefact control for SMM control protein annotation, biochemical, small-molecule microarray, Alexa647 label, 635/667 nm fluorescence (AID 1117); details: alpha-BTX-A647 binding fluorescence, higher = more signal
# Chain of Alpha-bungarotoxin (Bungarus multicinctus) (P60615 whole entry, looked up): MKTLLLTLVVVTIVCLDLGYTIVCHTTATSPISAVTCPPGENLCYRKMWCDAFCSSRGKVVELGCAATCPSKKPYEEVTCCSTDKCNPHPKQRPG
SMILES,composite z-score [1],z-score [2],composite z-score [3],composite z-score [4],composite z-score [5],composite z-score [6],composite z-score [7],composite z-score [8],composite z-score [9],composite z-score [10]
COCCCNC(=O)[C@]1(Cc2ccccc2CN=[N+]=[N-])N=C(c2ccc(OCCCO)cc2)O[C@@H]1c1ccccc1CN=[N+]=[N-],-0.113,-2.54,0.0705,1.85,0.945,0.19,0.417,1.92,2.09,1.3
CCC[C@@H]1C[C@@]1(CCC)[C@@H](NC(=O)c1cccs1)c1ccc(Cl)cc1,-0.364,-2.05,-2.42,0.883,0.881,0.0529,0.29,1.39,-0.506,-0.0153
NC(=O)NCC#Cc1ccc2c(c1)[C@]1(C(=O)N2)[C@H](c2ccc(OCCO)cc2)N2[C@H](c3ccccc3)[C@H](c3ccccc3)OC(=O)[C@H]2[C@@H]1C(=O)N1CCCCCCC1,1.46,-1.02,1.73,2.77,1.2,1.38,0.565,3.11,4.35,1.77
C=CCOc1ccc([C@@H]2CC=C(C(=O)OCC)[C@H](c3cccc(Br)c3)N2S(=O)(=O)c2ccc(C)cc2)cc1,-1.07,-1.12,0.179,1.95,0.943,-0.0944,-0.107,-0.54,0.644,1.2
Cc1cc(C)c(C(O)C2C=CC3C(=O)N(c4ccccc4)C(=O)C3N2Nc2ccc([N+](=O)[O-])cc2)c(C)c1 (stereo not given),1.44,0.49,0.38,1.84,0.469,-0.131,0.0328,1.21,1.29,2.19
COc1ccc([Si](C)(C)[C@H]2[C@H](CCn3cc(CCO)nn3)O[C@@]3(C(=O)N(Cc4cccc(N5C(=O)c6cccc7cccc5c67)c4)c4ccccc43)[C@@H]2C)cc1,1.1,-5.14,0.464,0.35,0.241,-0.136,0.131,1.01,1.46,1.07
COC(=O)[C@@]1(Cc2ccc(F)cc2)[C@H]2c3cc(C(=O)N(C)C)n(CCSCCO)c3C[C@H]2CN1C(=O)c1ccccc1,0.0689,-0.663,-0.293,2.32,0.559,-0.0977,0.123,1.6,0.51,0.224
O=C1O[C@H](c2ccccc2)[C@H](c2ccccc2)N2[C@H]1[C@@H](C(=O)NC[C@H](O)c1ccccc1)[C@]1(C(=O)Nc3ccccc31)[C@H]2c1ccccc1OCCO,1.4,-3.34,-0.11,1.31,0.376,-0.027,1.47,2.84,1.41,2.46
O=C1O[C@@H](c2ccccc2)[C@@H](c2ccccc2)N2[C@@H](c3ccc(O)cc3)[C@]3(C(=O)Nc4ccc(C#CC5(O)CCCCCC5)cc43)[C@@H](C(=O)N3CCN(c4ncccn4)CC3)[C@H]12,1.4,-0.843,0.114,1.03,0.137,-0.0721,0.255,0.146,1.18,1.21
CC(C)CCC[C@@H](C)[C@H]1CC[C@@]2(C)C3=C(CC[C@]12C)[C@@]1(C)CC[C@H](OC(=O)C(C)(C)C)C(C)(C)C1CC3 (stereo not given in full),0.506,-0.435,0.502,0.0548,-0.718,-0.0792,-0.134,-0.705,-0.0812,0.448
C=CCNC(=O)[C@H]1[C@@H]2C(=O)O[C@@H](c3ccccc3)[C@@H](c3ccccc3)N2[C@@H](c2ccc(O)cc2)[C@]12C(=O)N(C(=O)OCCOC)c1ccc(C#CC3(O)CCCCCC3)cc12,0.739,-0.302,-0.326,0.487,0.205,-0.0445,0.0469,0.268,1.16,1.2
C=C[C@@H](O)[C@H]1CC(c2ccccc2)=NO1,-0.893,0.479,0.277,-0.358,-0.711,-0.208,0.167,-0.0524,0.0222,-0.0532
NC(=O)NCC#Cc1ccc2c(c1)[C@]1(C(=O)N2)[C@H](c2ccc(O)cc2)N2[C@H](c3ccccc3)[C@H](c3ccccc3)OC(=O)[C@H]2[C@@H]1C(N)=O,-0.366,0.114,-0.749,-0.571,0.261,-0.185,0.0469,0.218,-0.757,0.387
Cc1ccc(S[C@]2(C(=O)NCC(C)C)CC(=O)N(C3CCCCC3)[C@@H]2c2ccc(CO)cc2I)cc1,1.35,-2.6,0.261,1.73,0.549,0.02,-0.188,-0.471,0.703,0.0462
CC(C)NC(=O)[C@@]1(Cc2ccccc2I)c2ccccc2C(=O)N(Cc2ccccc2C(F)(F)F)[C@H]1c1ccc(CO)cc1,-0.358,-1.47,-0.0083,0.503,0.377,-0.096,-0.012,0.647,0.506,0.565
CCOC(=O)C[C@H]1[C@H](OC(=O)c2ccccc2-c2ccccc2)[C@@H](NC(=O)c2ccccc2)c2cc(OCCCO)ccc2N1C(=O)Cc1ccc(OC)cc1,-0.12,-1.31,-0.0713,-0.026,-0.641,-0.107,-0.289,-0.0877,0.593,0.66
CCCN1C(=O)[C@@]2(Cc3ccccc3)N=C(c3ccc(OCCCO)cc3)O[C@H]2c2ccccc21,1.36,-2.1,0.133,-0.141,-0.489,-0.101,0.195,0.0716,1.48,1.6
